Experimental data as given in PubChem BioAssay (EPA / NIEHS).
Calls of active or inactive are those of the source. The calls were made as follows: active = hit-call score of the fitted dose curve at least 0.9, where 1 is the maximum; inactive = score below 0.9.

Read-out: NAD(P)H dehydrogenase [quinone] 1 (NQO1), NQO1 (gene 1728)
Assay: LTEA_HepaRG_NQO1: Life Technologies and Expression Analysis (LTEA) Assay for NAD(P)H dehydrogenase [quinone] 1 (NQO1) using HepaRG (AID 2283526)
Settings: mRNA level, 48 h; actives raise or lower the signal
Method: LTEA_HepaRG is a cell based, multiplexed-readout assay that uses HepaRG, a human liver cell line, with measurements taken at 48 hours after chemical dosing on a 96-well plate.LTEA_HepaRG_NQO1 is one of 102 assay component(s) measured in the LTEA HepaRG cell culture assay. It is a marker of Diseases associated with NQO1 include Tardive Dyskinesia and Childhood Leukemia.Data from the assay component LTEA_HepaRG_NQO1 was analyzed into 1 endpoint. This assay endpoint, LTEA_HepaRG_NQO1, was analyzed with bidirectional fitting relative to DMSO as the negative control and baseline of activity. Using a type of inducible reporter, measures of mRNA induction for gain or loss-of-signal activity can be used to understand regulation of transcription factor activity. To generalize the intended target to other relatable targets, this assay endpoint is annotated to the oxidoreductase intended target family, where the subfamily is quinone-acceptor.
A total of 1060 chemcials from the ToxCast library were tested in eight-point concentration-response experiments. Cell culture and cytotoxicity assays were conducted at Thermo Fisher Scientific's Custom Services facility (Madison, WI). A single lot of human HepaRG cells (Thermo Fisher Scientific, Frederick, MD) was used for the cell culture experiments. 96-well format collagen type I coated plates of human HepaRG cells were prepared using established methods. Briefly, cryopreserved HepaRG cells were thawed, plated at a density of approximately 100,000 cells/well in HepaRG Thaw, Plate, and General Purpose media (HPRG770, Thermo Fisher Scientific), and incubated for 48 hours. 0.5% DMSO was selected as vehicle control to balance the requisite need of DMSO in HepaRG cultures to maintain differentiation (for example, baseline metabolism, proportions of hepatocytes vs. cholangiocytes), while enabling further hepatic receptor pathway activation (for example, PXR and CAR) in response to chemical exposure. 48 hours after plating, the culture medium was replaced with HepaRG Serum-Free Incudtion Media. Cells were exposed to each test chemical in duplicate and maintained in CO2 incubators for another 48 hours. Chemical plates were thawed to room temperature and 200x concentrations of treatment groups were prepared. 8-point conentration-reponse curves were made with the highest exposure at 100 uM, followed by half-log dilutions, all in 0.5% DMSO. Each test plate contained variouse controls, induction positive controls (1mM phenobarbital), cytotoxicity positive controls ([…] aflatoxin B1), vehicle controls (0.5% DMSO), and total lysis controls (0.5% DMSO). Cell morphology images were taken using an Essen IncuCyte FLR automated microscope, with six 96-well plates imaged in about 24 minutes. Images were captured and exported and JPEG files. Spent culture media was transfered to black-well plates for the LDH assay, and remaining media was sorted at -80 C for later use. Cells were treated with RLT buffer and frozen until shipped for gene expression analysis. Total RNA was isolated from the cell suspension in 75 uL of Buffer RLT (Qiagen, Germantown, MD 20874) by Quintiles/Expression Analysis (Durham, NC) using a custom isolation procedure. Total RNA from each plate well was transferred to a preamplification plate. Fluidigm's 96.96 Dynamic ArrayTM (Fluidigm, Amsterdam, the Netherlands) technology was used for gene expression analyses by quantitative reverse transcription polymerase chain reaction (qRT-PCR, performed by Quintiles/Expression Analysis, Durham, NC)89. Standard TaqManTM Assays (Applied Biosystems/ThermoFisher Scientific, Foster City, CA) were used to assess the expression of 93 genes selected based on their selectivity and sensitivity to important hepatic receptors known to be modulated by environmental chemicals; importance in human hepatocyte functionality; and hepatotoxicity. […]

Row | SMILES | outcome | AC50
1 | Cc1cccc(Nc2cc(Cl)nc(SCC(=O)O)n2)c1C | inactive | 
2 | CCCCOC(=O)CCCCCCCCC(=O)OCCCC | inactive | 
3 | COc1cc(C=O)ccc1O | inactive | 
4 | O=[N+]([O-])C(CO)(CO)CO | inactive | 
5 | CCNc1cccc(C)c1 | inactive | 
6 | CC(C)(C)c1cc(O)c(C(C)(C)C)cc1O |  | 80.6 µM (active)
7 | CCCCN(CCCC)CCCC | inactive | 
8 | CC1(C)NC(=O)NC1=O | inactive | 
9 | CC1=C(/C=C/C(C)=C/C=C/C(C)=C/CO)C(C)(C)CCC1 |  | 52.2 µM (active)
10 | c1cc(-c2ccncc2)ccn1 | inactive | 
11 | CC=Cc1ccc(O)c(OC)c1 | inactive | 
12 | NS(=O)(=O)c1cc2c(cc1Cl)NCNS2(=O)=O | inactive | 
13 | CCOC(=O)CCC(=O)OCC | inactive | 
14 | Cc1ccc(C)c(O)c1C | inactive | 
15 | CN1CCN(Cc2cc(-c3ccc4[nH]c(=O)oc4c3)co2)[C@@H](c2ccc(F)cc2)C1 | inactive | 
16 | Cc1ccc(Cl)cc1 | inactive | 
17 | CCCCC(CC)COC(=O)CC(C(=O)OCC(CC)CCCC)S(=O)(=O)O (stereo not given) | inactive | 
18 | CC(=O)Oc1ccccc1C(=O)O | inactive | 
19 | CCCCCCOCCO | inactive | 
20 | COc1cc(-c2nc(NC(=O)c3cc4cc(C)cc(C)c4n3CC(=O)O)sc2CCC2CCCCC2)c(OC)cc1Cl |  | 3.35 µM (active)

Row | SMILES | outcome | AC50
21 | NCCO | inactive | 
22 | OC[C@@H](O)[C@@H](O)[C@H](O)[C@H](O)CO | inactive | 
23 | Oc1ccc2ccccc2c1N=Nc1ccccc1 | inactive | 
24 | O=c1c(O)c(-c2ccc(O)c(O)c2)oc2cc(O)cc(O)c12 | inactive | 
25 | CCCc1cc(=O)[nH]c(=S)[nH]1 | inactive | 
26 | CN1CCCC1=O | inactive | 
27 | NCC1(Cc2noc(=O)[nH]2)CCCCC1 | inactive | 
28 | Nc1ccccc1N | inactive | 
29 | Cc1ccc(C(C)C)c(O)c1 | inactive | 
30 | Cc1ccccc1Cl | inactive | 
31 | Clc1cc(Cl)c(Cl)cc1Cl | inactive | 
32 | C[Si]1(C)O[Si](C)(C)O[Si](C)(C)O[Si](C)(C)O1 | inactive | 
33 | O=c1[nH]cc(F)c(=O)[nH]1 | inactive | 
34 | C=CCOC(=O)c1ccccc1C(=O)OCC=C | inactive | 
35 | Cc1cc(=O)[nH]c(=S)[nH]1 | inactive | 
36 | COC(=O)c1ccc(O)cc1 | inactive | 
37 | O=C(O)Cc1ccccc1Nc1c(Cl)cccc1Cl | inactive | 
38 | CC(=O)C(C)=CC1C(C)=CCCC1(C)C (stereo not given) | inactive | 
39 | CCCCCCC(=O)OCC | inactive | 
40 | CCCCc1ccc2c(n1)[C@@H](c1ccc(OC)cc1C[C@H](C)C(=O)O)[C@H](C(=O)O)[C@H]2c1ccc2c(c1)OCO2 | inactive | 
